The structures appear in SMILES notation.

The target in one test is T1, Aspartate--tRNA(Asp/Asn) ligase (Mycobacterium tuberculosis (strain ATCC 25618 / H37Rv)) (UniProt P9WFW3). Note: in the data most compounds retested in dose-response had high values.
T1 sequence (whole entry): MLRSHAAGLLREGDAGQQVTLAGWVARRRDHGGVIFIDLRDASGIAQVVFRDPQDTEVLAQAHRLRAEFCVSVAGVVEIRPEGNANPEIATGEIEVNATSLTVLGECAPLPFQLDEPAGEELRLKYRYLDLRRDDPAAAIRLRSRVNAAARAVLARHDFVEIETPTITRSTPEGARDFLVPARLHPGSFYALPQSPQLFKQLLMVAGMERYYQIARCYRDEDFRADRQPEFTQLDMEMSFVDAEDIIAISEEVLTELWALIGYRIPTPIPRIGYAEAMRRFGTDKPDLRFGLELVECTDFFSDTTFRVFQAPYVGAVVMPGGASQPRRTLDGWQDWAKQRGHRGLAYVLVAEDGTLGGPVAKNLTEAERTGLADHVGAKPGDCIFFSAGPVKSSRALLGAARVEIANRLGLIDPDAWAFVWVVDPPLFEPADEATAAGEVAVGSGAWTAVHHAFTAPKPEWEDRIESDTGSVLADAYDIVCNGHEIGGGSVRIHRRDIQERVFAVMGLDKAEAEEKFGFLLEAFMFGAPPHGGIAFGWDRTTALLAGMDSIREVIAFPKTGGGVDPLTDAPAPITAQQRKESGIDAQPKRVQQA
The test can be described thus: Assay for Asp RNA synthetase-1 from Mycobacterium tuberculosis. The class given is functional. More on the design: scale not given: direction of the effect not stated beside the values. As to conditions: 30 µM.
`CC(Oc1ccccc1C(F)(F)F)C(=O)NCCC(=O)N(C)C` (stereo not given): the Percent Effect is -1.14%.

In the case of `Cc1cc(C(=O)N2CCc3ncc(CN4CCOCC4)n3CC2)no1`, the Percent Effect is -4.02%.

As to `CSCC(C)(O)CNC(=O)c1ccc(Br)cc1F` (stereo not given), the Percent Effect worked out at 3.26%.

In the case of `CCC(CNC(=O)c1cc(OC)ccc1Br)N1CCc2ccccc2C1` (stereo not given), the Percent Effect is 4.47%.

On to `CCN1CCN(C2CCN(Cc3nc(-c4ccoc4)no3)CC2)C1=O`, for which the Percent Effect came to 1.49%.

`CC(=O)N1CCC2(CC1)CC[C@@]1(C(=O)N(C)C)CN(S(C)(=O)=O)C[C@@H]21`: the Percent Effect is -1.99%.

For `O=C(c1ccn(-c2cccc(Cl)c2)n1)N1CCN(C2CC2)CC1`, the Percent Effect is -1.64%.

Take `O=C(Cc1c[nH]c2ccccc12)N1CCN(C(=O)c2ccoc2)CC1`: the Percent Effect was determined as 7.22%.

In the case of `Cn1cnc2c1CCN(Cc1csc(-c3ccsc3)n1)C2`, the Percent Effect was found to be 3.77%.

For the compound `COc1ccccc1OC1(C(=O)O)CCN(c2nccnc2C)CC1`, the Percent Effect is 1.09%.

As for `COCCN(C)C[C@@H]1CCC[C@@H]2CN(c3cc(OC)ncn3)C[C@@H]21`, the Percent Effect amounted to 1.66%.

With `Cc1ccn(-c2ccccc2NCc2ccccn2)n1`, the Percent Effect amounted to 0.661%.

Turning to `O=C(NC1CC1)[C@@H]1CCO[C@@H]2CCN(Cc3ccsc3)C[C@H]21`, the Percent Effect turned out to be 0.474%.

For the compound `Cc1nccn1C1CCCN(C(=O)c2ccc(N3CCCC3)nn2)C1` (stereo not given), the Percent Effect was 2.5%.

For the compound `O=C(NCc1cc(O)ncn1)C1CCOc2ccccc2C1` (stereo not given), the Percent Effect was -6.23%.

Regarding `Cc1ccc(NC2CCN(C(=O)Cc3cccc(F)c3)CC2)nn1`, the Percent Effect turned out to be 14.3%.

With `O=C(c1ccncc1)N1CCC(c2nc(O)cc(-c3ccncc3)n2)C1` (stereo not given), the Percent Effect was -0.574%.

As for `CCNC(=O)[C@@H]1C[C@H](NC(=O)c2cncnc2C)CN1CCCSC`, the Percent Effect is -2.78%.

For the compound `O=C(c1cccc(S(=O)(=O)NCCCc2ccco2)c1)N1CCOCC1`, the Percent Effect was determined as 6.79%.

Regarding `O=C(CCc1cnn(-c2ccccc2)c1)N1CCCC(n2cccn2)C1` (stereo not given), the Percent Effect was -0.589%.

With `Cc1cccc(COC[C@]23COC[C@H]2CN(C(=O)c2ccsc2)C3)n1`, the Percent Effect was 1.56%.

As for `N#Cc1cccnc1NCCNC(=O)N1CCCC(C(F)(F)F)C1` (stereo not given), the Percent Effect is -0.524%.

Take `CCOc1ccc(Cl)c(C(=O)N(C)C)n1`: the Percent Effect was -0.544%.

As for `CCOc1ccc(S(=O)(=O)NC(=O)CCC2CCCO2)cc1` (stereo not given), the Percent Effect was 2.17%.

Take `COCCn1ccnc1C1CCCN(C(=O)CSCC2CC2)C1` (stereo not given): the Percent Effect is -2.09%.

With `Cc1cc(C)c(CNC(=O)NCC(O)c2cccc(F)c2)c(=O)[nH]1` (stereo not given), the Percent Effect is 2.36%.

Regarding `CN1CCN(c2cc(CNC(=O)c3ccc(=O)[nH]n3)ccn2)CC1`, the Percent Effect was -0.544%.

As to `CSc1ccc(-c2nc(CN3CCC(NC(C)=O)C3)c(C)o2)cc1` (stereo not given), the Percent Effect is 2.73%.

In the case of `Cc1nc(C2CCN(C(=O)c3ccc(=O)n(C)c3)CC2)c2sccn12`, the Percent Effect is 3.56%.

For the compound `Cc1cccc2[nH]c(C3CCN(C(=O)c4ccnn4C)CC3)nc12`, the Percent Effect is -0.0892%.

For `CC(Cn1ccnc1)NC(=O)C1(c2ccc(F)cc2)CC1` (stereo not given), the Percent Effect is -1.46%.

Consider `CCn1ccc(C(=O)NCCCN2CCOCC2)n1`, for which the Percent Effect came to 8.41%.

For `COC(=O)c1sccc1S(=O)(=O)NCC1(O)CCOc2ccccc21` (stereo not given), the Percent Effect is -2.1%.

Regarding `Cc1cc(=O)[nH]c(CCNC(=O)C(c2ccc(F)cc2)N(C)C)n1` (stereo not given), the Percent Effect was -1.19%.

As for `Cn1nc(C2CCN(C(=O)Cc3cccc(F)c3)CC2)c2cccnc21`, the Percent Effect was -2.81%.

On to `COc1ccc2c(c1)CCCN2Cc1nc2c(cnn2C)c(=O)[nH]1`, for which the Percent Effect is -4.23%.

Regarding `Cc1cc2n(n1)CC(CNCc1ccc(-n3cccn3)nc1)CN2` (stereo not given), the Percent Effect was -2.59%.

As to `O=C(NCCC1=CCCCC1)C1CCN(c2ccc3nncn3n2)CC1`, the Percent Effect was -1.42%.

On to `CCc1nccn1C1CCCN(C(=O)c2cn3c(C)cccc3n2)C1` (stereo not given), for which the Percent Effect is -4.04%.

For the compound `Cc1cc(NC(=O)NCc2ccccn2)n(C)n1`, the Percent Effect is 3.94%.

The target in a further test is Shiga toxin 2 (Escherichia coli O157:H7) (UniProt P09385+P09386). In words: E. coli 0.157:H7 Shiga Toxin SOP - stx2 screening assay. The class given is functional. More on the design: scale not given: direction of the effect not stated beside the values. As to conditions: 30 µM.
As for `CC(Oc1ccccc1C(F)(F)F)C(=O)NCCC(=O)N(C)C` (stereo not given), the Percent Effect was determined as 8.25%.

Consider `Cc1cc(C(=O)N2CCc3ncc(CN4CCOCC4)n3CC2)no1`, for which the Percent Effect was -7.88%.

For `CSCC(C)(O)CNC(=O)c1ccc(Br)cc1F` (stereo not given), the Percent Effect worked out at 13.2%.

Take `CCC(CNC(=O)c1cc(OC)ccc1Br)N1CCc2ccccc2C1` (stereo not given): the Percent Effect stood at 9.68%.

Consider `CCN1CCN(C2CCN(Cc3nc(-c4ccoc4)no3)CC2)C1=O`, for which the Percent Effect was 22.7%.

As to `CC(=O)N1CCC2(CC1)CC[C@@]1(C(=O)N(C)C)CN(S(C)(=O)=O)C[C@@H]21`, the Percent Effect is -10.1%.

As to `O=C(c1ccn(-c2cccc(Cl)c2)n1)N1CCN(C2CC2)CC1`, the Percent Effect stood at 20.3%.

For `O=C(Cc1c[nH]c2ccccc12)N1CCN(C(=O)c2ccoc2)CC1`, the Percent Effect is -16.5%.

As to `Cn1cnc2c1CCN(Cc1csc(-c3ccsc3)n1)C2`, the Percent Effect is -95.3%.

Consider `COc1ccccc1OC1(C(=O)O)CCN(c2nccnc2C)CC1`, for which the Percent Effect is -3.46%.

As for `COCCN(C)C[C@@H]1CCC[C@@H]2CN(c3cc(OC)ncn3)C[C@@H]21`, the Percent Effect worked out at 2.29%.

For `Cc1ccn(-c2ccccc2NCc2ccccn2)n1`, the Percent Effect worked out at 4.81%.

For `O=C(NC1CC1)[C@@H]1CCO[C@@H]2CCN(Cc3ccsc3)C[C@H]21`, the Percent Effect was -0.513%.

Consider `Cc1nccn1C1CCCN(C(=O)c2ccc(N3CCCC3)nn2)C1` (stereo not given), for which the Percent Effect was 17.8%.

On to `O=C(NCc1cc(O)ncn1)C1CCOc2ccccc2C1` (stereo not given), for which the Percent Effect worked out at 16%.

Consider `Cc1ccc(NC2CCN(C(=O)Cc3cccc(F)c3)CC2)nn1`, for which the Percent Effect was found to be 11.3%.

As for `O=C(c1ccncc1)N1CCC(c2nc(O)cc(-c3ccncc3)n2)C1` (stereo not given), the Percent Effect turned out to be 1.62%.

Consider `CCNC(=O)[C@@H]1C[C@H](NC(=O)c2cncnc2C)CN1CCCSC`, for which the Percent Effect was -8.54%.

On to `O=C(c1cccc(S(=O)(=O)NCCCc2ccco2)c1)N1CCOCC1`, for which the Percent Effect is -0.897%.

Regarding `O=C(CCc1cnn(-c2ccccc2)c1)N1CCCC(n2cccn2)C1` (stereo not given), the Percent Effect was determined as 26.2%.

As for `Cc1cccc(COC[C@]23COC[C@H]2CN(C(=O)c2ccsc2)C3)n1`, the Percent Effect amounted to 7.59%.

For the compound `N#Cc1cccnc1NCCNC(=O)N1CCCC(C(F)(F)F)C1` (stereo not given), the Percent Effect was -17.9%.

As to `CCOc1ccc(Cl)c(C(=O)N(C)C)n1`, the Percent Effect was -62.5%.

As for `CCOc1ccc(S(=O)(=O)NC(=O)CCC2CCCO2)cc1` (stereo not given), the Percent Effect turned out to be 23.1%.

Regarding `COCCn1ccnc1C1CCCN(C(=O)CSCC2CC2)C1` (stereo not given), the Percent Effect was 12.8%.

`Cc1cc(C)c(CNC(=O)NCC(O)c2cccc(F)c2)c(=O)[nH]1` (stereo not given): the Percent Effect was determined as 28.2%.

`CN1CCN(c2cc(CNC(=O)c3ccc(=O)[nH]n3)ccn2)CC1`: the Percent Effect is -57.8%.

As for `CSc1ccc(-c2nc(CN3CCC(NC(C)=O)C3)c(C)o2)cc1` (stereo not given), the Percent Effect is -5.95%.

On to `Cc1nc(C2CCN(C(=O)c3ccc(=O)n(C)c3)CC2)c2sccn12`, for which the Percent Effect was -17.4%.

Regarding `Cc1cccc2[nH]c(C3CCN(C(=O)c4ccnn4C)CC3)nc12`, the Percent Effect was -69.6%.

As for `CC(Cn1ccnc1)NC(=O)C1(c2ccc(F)cc2)CC1` (stereo not given), the Percent Effect stood at 2.06%.

Take `CCn1ccc(C(=O)NCCCN2CCOCC2)n1`: the Percent Effect is -55.1%.

As to `COC(=O)c1sccc1S(=O)(=O)NCC1(O)CCOc2ccccc21` (stereo not given), the Percent Effect stood at 6.1%.

As to `Cc1cc(=O)[nH]c(CCNC(=O)C(c2ccc(F)cc2)N(C)C)n1` (stereo not given), the Percent Effect was -71.7%.

In the case of `Cn1nc(C2CCN(C(=O)Cc3cccc(F)c3)CC2)c2cccnc21`, the Percent Effect is -7.51%.

In the case of `COc1ccc2c(c1)CCCN2Cc1nc2c(cnn2C)c(=O)[nH]1`, the Percent Effect is -5.78%.

In the case of `Cc1cc2n(n1)CC(CNCc1ccc(-n3cccn3)nc1)CN2` (stereo not given), the Percent Effect turned out to be 3.5%.

As for `O=C(NCCC1=CCCCC1)C1CCN(c2ccc3nncn3n2)CC1`, the Percent Effect was -16.7%.

`CCc1nccn1C1CCCN(C(=O)c2cn3c(C)cccc3n2)C1` (stereo not given): the Percent Effect was 4.17%.

Take `Cc1cc(NC(=O)NCc2ccccn2)n(C)n1`: the Percent Effect was -40.7%.

(Values after ChEMBL document CHEMBL3988442, “University of Dundee, Small-Polar-MMV Screening Library” (2021).)
